Assay in all cases: growth (OD600 after 10 h); higher = more growth (less inhibition)
Test [1] concerns E. coli TESEC Alr+ wild-type control. The note with it: compound 0.1 mM; raw OD600 reference: median of DMSO wells 0.241, cell-free background 0.041. Here is the method:
(§1)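 TESEC Mtb Alr E. coli, or the Alr+ wild-type control, in 384-well plates with Prestwick library compounds at 0.1 mM and 1% DMSO, across arabinose induction levels of 1E3 to 1E7 nM. Growth is read as OD600 after 10 h at 37 °C in triplicate biological replicates.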

For test [2], the system named is E. coli TESEC Mtb Alr. The note with it: compound 0.1 mM. How it is done: as §1
A further test relates to E. coli TESEC Mtb Asd. The note with it: compound 0.1 mM. Here is the method: (§2)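 TESEC E. coli strains in which the native enzyme is deleted and replaced by arabinose-inducible Mtb Asd, DapB, CysH or TrpD, each grown in its selective medium. Strains were screened against the Prestwick library at 0.1 mM and 1% DMSO in 384-well format at low and high arabinose induction. Growth is read as OD600 after 10 h in triplicate.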

The test system of the next test is E. coli TESEC Mtb DapB. To be noted: compound 0.1 mM. How it is done:
as §2

Test [3] deals with E. coli TESEC Mtb Alr. To be noted: compound 0.1 mM. Here is the method:
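TESEC Mtb Alr E. coli (ΔaraC ΔtolC ΔentC Δalr ΔdadX, arabinose-inducible Mtb Alr) or the Alr+ wild-type control strain, grown in defined M9-fructose medium without D-alanine in 96-well plates with Prestwick library compounds at 0.1 mM and 1% DMSO. Low Alr induction is 0.1 µM arabinose and high induction is 10 mM arabinose.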
This is another data set of the same source.

Where [4] appears, read: arabinose 1000 nM, raw OD600 reference: median of DMSO wells 0.294, cell-free background 0.041.
The mark [5] stands for this setting: arabinose 10000 nM, raw OD600 reference: median of DMSO wells 0.264, cell-free background 0.041.
Setting [6] is: arabinose 100000 nM, raw OD600 reference: median of DMSO wells 0.201, cell-free background 0.041.
Where [7] appears, read: arabinose 1000000 nM, raw OD600 reference: median of DMSO wells 0.193, cell-free background 0.041.
The mark [8] stands for this setting: arabinose 10000000 nM, raw OD600 reference: median of DMSO wells 0.146, cell-free background 0.041.
The mark [9] stands for this setting: arabinose induction (level): High, raw OD600 reference: median of DMSO wells 0.331, cell-free background 0.041.
Where [10] appears, read: arabinose induction (level): Low, raw OD600 reference: median of DMSO wells 0.417, cell-free background 0.041.
Setting [11] is: arabinose induction (level): High, raw OD600 reference: median of DMSO wells […], cell-free background 0.041.
Where [12] appears, read: arabinose induction (level): Low, raw OD600 reference: median of DMSO wells 0.227, cell-free background 0.041.
Where [13] appears, read: arabinose 100 nM, raw OD600 reference: median of DMSO wells 0.413, cell-free background 0.052.
Where [14] appears, read: arabinose 10000000 nM, raw OD600 reference: median of DMSO wells […], cell-free background 0.052.

± gives the standard deviation of the averaged measurements.

For `NC(=O)C[S+]([O-])C(c1ccccc1)c1ccccc1` (stereo not given) [Modafinil], the growth was found to be 0.246 ± 0.0057 in test [1]; 0.295 ± 0.0039 with E. coli TESEC Mtb Alr [2] (setting [4]); 0.255 ± 0.015 with E. coli TESEC Mtb Alr [2] (setting [5]); 0.246 ± 0.021 with E. coli TESEC Mtb Alr [2] (setting [6]); 0.192 ± 0.0097 in the test with E. coli TESEC Mtb Alr [2] (setting [7]); 0.148 ± 0.0039 with E. coli TESEC Mtb Alr [2] (setting [8]). The growth with E. coli TESEC Mtb Asd (setting [9]) came out at 0.348 ± 0.097; with E. coli TESEC Mtb Asd (setting [10]) it was 0.434 ± 0.039; with E. coli TESEC Mtb DapB (setting [11]) it was 0.191 ± 0.013; with E. coli TESEC Mtb DapB (setting [12]), 0.199 ± 0.017; with E. coli TESEC Mtb Alr [3] (setting [13]) it was 0.406 ± 0.0054; with E. coli TESEC Mtb Alr [3] (setting [14]) it was 0.346 ± 0.021.

For `C[N+]1(C)CCOC(O)(c2ccc(-c3ccc(C4(O)C[N+](C)(C)CCO4)cc3)cc2)C1` (stereo not given) [Hemicholinium bromide], the growth was found to be 0.227 ± 0.013 in test [1]; 0.298 ± 0.02 with E. coli TESEC Mtb Alr [2] (setting [4]); 0.276 ± 0.0044 in the test with E. coli TESEC Mtb Alr [2] (setting [5]); 0.229 ± 0.025 with E. coli TESEC Mtb Alr [2] (setting [6]); 0.1741 ± 0.00078 in the test with E. coli TESEC Mtb Alr [2] (setting [7]); 0.195 ± 0.0053 with E. coli TESEC Mtb Alr [2] (setting [8]). Also, the growth was determined as 0.352 ± 0.026 in the test on E. coli TESEC Mtb Asd (setting [9]); 0.281 ± 0.069 in the test with E. coli TESEC Mtb Asd (setting [10]); 0.21 ± 0.012 in the test on E. coli TESEC Mtb DapB (setting [11]); 0.217 ± 0.021 in the test on E. coli TESEC Mtb DapB (setting [12]); 0.403 ± 0.0081 with E. coli TESEC Mtb Alr [3] (setting [13]); 0.397 ± 0.015 with E. coli TESEC Mtb Alr [3] (setting [14]).

On to `O=C(O)CCCc1ccc(N(CCCl)CCCl)cc1` [Chlorambucil], for which the growth was found to be 0.2478 ± 0.002 in test [1]; 0.296 ± 0.0033 in the test with E. coli TESEC Mtb Alr [2] (setting [4]); 0.263 ± 0.0054 in the test on E. coli TESEC Mtb Alr [2] (setting [5]); 0.206 ± 0.0083 in the test with E. coli TESEC Mtb Alr [2] (setting [6]); 0.191 ± 0.0081 in the test with E. coli TESEC Mtb Alr [2] (setting [7]); 0.135 ± 0.0069 in the test with E. coli TESEC Mtb Alr [2] (setting [8]). Moreover, the growth stood at 0.258 ± 0.086 with E. coli TESEC Mtb Asd (setting [9]); 0.288 ± 0.096 in the test with E. coli TESEC Mtb Asd (setting [10]); 0.209 ± 0.023 in the test with E. coli TESEC Mtb DapB (setting [11]); 0.259 ± 0.023 with E. coli TESEC Mtb DapB (setting [12]); 0.429 ± 0.0069 in the test with E. coli TESEC Mtb Alr [3] (setting [13]); 0.326 ± 0.016 in the test on E. coli TESEC Mtb Alr [3] (setting [14]).

`C[N+]1(C)[C@@H]2CC[C@H]1C[C@@H](OC(=O)C(CO)c1ccccc1)C2` (stereo not given in full) [Methylatropine nitrate]: the growth in test [1] turned out to be 0.232 ± 0.013; with E. coli TESEC Mtb Alr [2] (setting [4]), 0.283 ± 0.017; in the test with E. coli TESEC Mtb Alr [2] (setting [5]), 0.247 ± 0.0037; with E. coli TESEC Mtb Alr [2] (setting [6]), 0.206 ± 0.0059; with E. coli TESEC Mtb Alr [2] (setting [7]) it was 0.2 ± 0.007; in the test with E. coli TESEC Mtb Alr [2] (setting [8]) it was 0.14 ± 0.0059. The growth in the test on E. coli TESEC Mtb Asd (setting [9]) stood at 0.286 ± 0.02; in the test with E. coli TESEC Mtb Asd (setting [10]), 0.438 ± 0.022; in the test with E. coli TESEC Mtb DapB (setting [11]), 0.199 ± 0.028; with E. coli TESEC Mtb DapB (setting [12]) it was 0.229 ± 0.0072; in the test on E. coli TESEC Mtb Alr [3] (setting [13]) it was 0.391 ± 0.011; in the test on E. coli TESEC Mtb Alr [3] (setting [14]), 0.355 ± 0.012.

In the case of `C[C@]12COC(=O)C[C@@H]1CC[C@@H]1[C@@H]2CC[C@@]2(C)[C@H]1CC[C@]2(C)O` [Oxandrolone], the growth in test [1] was 0.157 ± 0.0027; in the test with E. coli TESEC Mtb Alr [2] (setting [4]), 0.189 ± 0.0087; with E. coli TESEC Mtb Alr [2] (setting [5]) it was 0.232 ± 0.0096; in the test on E. coli TESEC Mtb Alr [2] (setting [6]) it was 0.126 ± 0.0067; with E. coli TESEC Mtb Alr [2] (setting [7]), 0.105 ± 0.005; with E. coli TESEC Mtb Alr [2] (setting [8]) it was 0.12 ± 0.0015. In addition, the growth in the test with E. coli TESEC Mtb Asd (setting [9]) worked out at 0.148 ± 0.0058; in the test on E. coli TESEC Mtb Asd (setting [10]) it was 0.319 ± 0.033; with E. coli TESEC Mtb DapB (setting [11]) it was 0.14 ± 0.0074; in the test on E. coli TESEC Mtb DapB (setting [12]) it was 0.154 ± 0.015; in the test on E. coli TESEC Mtb Alr [3] (setting [13]), 0.42 ± 0.0079; with E. coli TESEC Mtb Alr [3] (setting [14]) it was 0.246 ± 0.019.

(Values after the supplement of paper PMC9262897, “Low-cost anti-mycobacterial drug discovery using engineered E. coli” (Nature Communications, 2022).)
